# Test results as given in PubChem BioAssay (NCI).
# Compounds without any hit were thinned out: in the full panel of roughly 79,000, 15% have a hit. A number with no mark means an inactive call. Activity calls are given as the source filed them. No stated cut-off is given here; in the data, active means growth inhibition above about 70%; inactive means the rest.
# Experiments:
# [1] = NCI Yeast Anticancer Drug Screen. Data for the rad52 strain (AID 147);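 further: 0% = growth of vehicle-treated control cultures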; conditions: S. cerevisiae rad52 mutant growth inhibition, stronger effect = higher value
# Method in brief: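 Screen used a yeast mutant impaired in DNA repair. After compound exposure, growth was measured. Values reflect inhibition compared with vehicle-treated cells.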
# [2] = NCI Yeast Anticancer Drug Screen. Data for the wt1 strain (AID 149);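 further: 0% = growth of vehicle-treated wt1 cultures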; conditions: S. cerevisiae wt1 strain (SPY 50644) growth inhibition, stronger effect = higher value
# Method in brief: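 Yeast wt1 strain exposed to compounds; growth inhibition measured relative to vehicle-treated controls.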
# [3] = NCI Yeast Anticancer Drug Screen. Data for the rad50EPP+ strain (AID 151);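 further: 0% = growth of vehicle-treated control cultures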; conditions: S. cerevisiae rad50 mutant strain, stronger effect = higher value
# Method in brief: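 Exposing the rad50EPP+ strain to each compound, growth was compared with vehicle-only cultures to give inhibition.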
# [4] = NCI Yeast Anticancer Drug Screen. Data for the mgt1 strain (AID 153); conditions: S. cerevisiae mgt1 mutant growth inhibition, stronger effect = higher value
# Method in brief: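 Genetically defined yeast (mgt1) treated with compound; inhibition of growth expressed against vehicle-treated controls.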
# [5] = NCI Yeast Anticancer Drug Screen. Data for the rad50 strain (AID 155);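 further: 0% = growth of vehicle-only cultures of the same strain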; conditions: S. cerevisiae rad50 strain growth inhibition, stronger effect = higher value
# Method in brief: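 Yeast carrying a defined DNA repair defect were exposed to test compounds, and growth was compared with vehicle-treated controls to give percent inhibition.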
# [6] = NCI Yeast Anticancer Drug Screen. Data for the mec2-1 strain (AID 157); conditions: S. cerevisiae mec2-1 strain, stronger effect = higher value
# Method in brief: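 Readout is yeast growth inhibition, normalised to vehicle-treated controls, in the mec2-1 strain exposed to compound.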
# [7] = NCI Yeast Anticancer Drug Screen. Data for the sgs1 mgt1 strain (AID 161);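 further: 0% = growth of cultures given vehicle only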; conditions: S. cerevisiae sgs1 mgt1 strain, stronger effect = higher value
# Method in brief: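 Yeast cells carrying a defined DNA-repair defect were exposed to test compounds. Growth inhibition was measured relative to vehicle-treated controls.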
# [8] = NCI Yeast Anticancer Drug Screen. Data for the CLN2oe strain (AID 163);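 further: 0% = growth of vehicle-only control cultures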; conditions: S. cerevisiae CLN2oe strain, stronger effect = higher value
# Method in brief: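 Values reflect how much compound exposure reduced yeast growth, referenced to vehicle-exposed cells. Assay organism is a strain with a defined genetic change affecting cell-cycle control.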
# [9] = NCI Yeast Anticancer Drug Screen. Data for the cln2 rad14 strain (AID 165);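 further: 0% = growth equal to vehicle treated cultures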; conditions: S. cerevisiae cln2 rad14 strain, stronger effect = higher value
# Method in brief: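 Relative to vehicle controls, growth inhibition of compound-treated cln2 rad14 yeast was recorded.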
# [10] = NCI Yeast Anticancer Drug Screen. Data for the bub3 strain (AID 167); conditions: S. cerevisiae bub3 mutant strain, stronger effect = higher value
# Method in brief: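 Compounds were applied to a genetically altered yeast strain carrying a cell-cycle control defect. Growth inhibition was scored against vehicle-treated controls.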
# [11] = NCI Yeast Anticancer Drug Screen. Data for the wt2 strain (AID 169);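 further: 0% = growth of vehicle-treated yeast cultures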; conditions: S. cerevisiae wt2 strain growth inhibition, stronger effect = higher value
# Method in brief: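 Values express reduction in yeast growth under compound treatment, referenced to vehicle-treated cells.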
# [12] = NCI Yeast Anticancer Drug Screen. Data for the mlh1 strain (AID 171);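 further: 0% = growth of vehicle-treated control cultures of the same strain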; conditions: S. cerevisiae mlh1 strain growth inhibition, stronger effect = higher value
# Method in brief: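 Steps: expose the defined-mutant yeast strain to compound; expose a parallel culture to vehicle; measure growth; express compound effect as inhibition relative to the vehicle culture.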
# [13] = NCI Yeast Anticancer Drug Screen. Data for the sgs1 strain (AID 173);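 further: 0% = growth of vehicle-only control cultures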; conditions: S. cerevisiae sgs1 mutant, stronger effect = higher value
# Method in brief: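 Treat defined-mutant yeast with compound; measure growth; calculate inhibition relative to vehicle-treated cells.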
# [14] = NCI Yeast Anticancer Drug Screen. Data for the mlh1 rad18 strain (AID 175); conditions: S. cerevisiae mlh1 rad18 strain growth inhibition, stronger effect = higher value
# Method in brief: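 Test agents were incubated with a yeast strain of defined genotype (DNA damage repair defect). Inhibition of growth was derived by comparison with vehicle-exposed cultures.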
# [15] = NCI Yeast Anticancer Drug Screen. Data for the rad18 strain (AID 177); conditions: S. cerevisiae rad18 mutant growth inhibition, stronger effect = higher value
# Method in brief: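 A genetically defined yeast mutant impaired in DNA damage repair was treated with test compounds, then its growth was measured against cultures receiving vehicle alone.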
# [16] = at 5.0 µM (retest, dose inferred, filed as 0.5)
# [17] = at 50.0 µM (retest, dose inferred, filed as 5.0)
compound,measurement,setting,value
C[C@]12CCc3nonc3C1CC[C@@H]1C2CC[C@]2(C)C(=O)CCC12 (stereo partly drawn),growth inhibition,[1]; at 1.2 µM,4%
same,growth inhibition,[1]; at 3.7 µM,5%
same,growth inhibition,[1]; at 11.0 µM,22%
same,growth inhibition,[1]; at 33.0 µM,36%
same,growth inhibition,[1]; at 100.0 µM,66%
same,growth inhibition,[2]; at 1.2 µM,0%
same,growth inhibition,[2]; at 3.7 µM,-2%
same,growth inhibition,[2]; at 11.0 µM,-4%
same,growth inhibition,[2]; at 33.0 µM,6%
same,growth inhibition,[2]; at 100.0 µM,21%
same,growth inhibition,[3]; at 1.2 µM,0%
same,growth inhibition,[3]; at 3.7 µM,1%
same,growth inhibition,[3]; at 11.0 µM,5%
same,growth inhibition,[3]; at 33.0 µM,12%
same,growth inhibition,[3]; at 100.0 µM,13%
same,growth inhibition,[4]; at 1.2 µM,8%
same,growth inhibition,[4]; at 3.7 µM,6%
same,growth inhibition,[4]; at 11.0 µM,19%
same,growth inhibition,[4]; at 33.0 µM,42%
same,growth inhibition,[4]; at 100.0 µM,59%
same,growth inhibition,[5]; at 1.2 µM,11%
same,growth inhibition,[5]; at 3.7 µM,7%
same,growth inhibition,[5]; [16],51%
same,growth inhibition,[5]; at 11.0 µM,28%
same,growth inhibition,[5]; at 33.0 µM,62%
same,growth inhibition,[5]; [17],68%
same,growth inhibition,[5]; at 50.0 µM,68%
same,growth inhibition,[5]; at 100.0 µM,76% (active)
same,growth inhibition,[6]; at 1.2 µM,-1%
same,growth inhibition,[6]; at 3.7 µM,-3%
same,growth inhibition,[6]; [16],26%
same,growth inhibition,[6]; at 11.0 µM,10%
same,growth inhibition,[6]; at 33.0 µM,15%
same,growth inhibition,[6]; [17],40%
same,growth inhibition,[6]; at 50.0 µM,33.2%
same,growth inhibition,[6]; at 100.0 µM,36%
same,growth inhibition,[7]; [16],46%
same,growth inhibition,[7]; [17],73% (active)
same,growth inhibition,[7]; at 50.0 µM,81.5% (active)
same,growth inhibition,[8]; at 1.2 µM,17%
same,growth inhibition,[8]; at 3.7 µM,25%
same,growth inhibition,[8]; at 11.0 µM,28%
same,growth inhibition,[8]; at 33.0 µM,41%
same,growth inhibition,[8]; at 100.0 µM,51%
same,growth inhibition,[9]; [16],54%
same,growth inhibition,[9]; [17],57%
same,growth inhibition,[9]; at 50.0 µM,44.1%
same,growth inhibition,[10]; at 1.2 µM,1%
same,growth inhibition,[10]; at 3.7 µM,6%
same,growth inhibition,[10]; [16],14%
same,growth inhibition,[10]; at 11.0 µM,19%
same,growth inhibition,[10]; at 33.0 µM,24%
same,growth inhibition,[10]; [17],76% (active)
same,growth inhibition,[10]; at 50.0 µM,35.8%
same,growth inhibition,[10]; at 100.0 µM,49%
same,growth inhibition,[11]; at 1.2 µM,5%
same,growth inhibition,[11]; at 3.7 µM,6%
same,growth inhibition,[11]; at 11.0 µM,1%
same,growth inhibition,[11]; at 33.0 µM,14%
same,growth inhibition,[11]; at 100.0 µM,39%
same,growth inhibition,[12]; at 1.2 µM,-4%
same,growth inhibition,[12]; at 3.7 µM,-3%
same,growth inhibition,[12]; at 11.0 µM,-1%
same,growth inhibition,[12]; at 33.0 µM,19%
same,growth inhibition,[12]; at 100.0 µM,50%
same,growth inhibition,[13]; at 1.2 µM,13%
same,growth inhibition,[13]; at 3.7 µM,21%
same,growth inhibition,[13]; at 11.0 µM,31%
same,growth inhibition,[13]; at 33.0 µM,50%
same,growth inhibition,[13]; at 100.0 µM,78% (active)
same,growth inhibition,[14]; [16],46%
same,growth inhibition,[14]; [17],68%
same,growth inhibition,[14]; at 50.0 µM,56.9%
same,growth inhibition,[15]; at 1.2 µM,14%
same,growth inhibition,[15]; at 3.7 µM,12%
same,growth inhibition,[15]; at 11.0 µM,19%
same,growth inhibition,[15]; at 33.0 µM,28%
same,growth inhibition,[15]; at 100.0 µM,62%
